Assay outcomes deposited in PubChem by National Center for Advancing Translational Sciences (NCATS).
Hits are enriched below; roughly 14% of the tested compounds scored in any of these assays.
NS1 inh = influenza NS1 inhibition. Potency, µM (series often up to 46.1 µM). 270,000 compounds, 0.4% hits; calls by dose curve; note: actives are rising curves; nearly all actives have a fitted effect of over 50% in size
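S. cerevisiae expressing influenza A NS1, grown in glucose, washed, then diluted 1:100 into pH 6.0 -URA galactose medium with 23 nl compound. Growth recovery read as OD600; NS1-free strain serves as control.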
Giardia FBPA inh = blocks Giardia fructose-bisphosphate aldolase activity. Potency, µM (series often up to 59.6 µM), actives largely listed as inhibitors. 290,000 compounds, 0.71% hits. purified Giardia FBPA; note: nearly all actives have a fitted effect of over 55% in size
Target sequence (A8B2U2 whole entry, looked up): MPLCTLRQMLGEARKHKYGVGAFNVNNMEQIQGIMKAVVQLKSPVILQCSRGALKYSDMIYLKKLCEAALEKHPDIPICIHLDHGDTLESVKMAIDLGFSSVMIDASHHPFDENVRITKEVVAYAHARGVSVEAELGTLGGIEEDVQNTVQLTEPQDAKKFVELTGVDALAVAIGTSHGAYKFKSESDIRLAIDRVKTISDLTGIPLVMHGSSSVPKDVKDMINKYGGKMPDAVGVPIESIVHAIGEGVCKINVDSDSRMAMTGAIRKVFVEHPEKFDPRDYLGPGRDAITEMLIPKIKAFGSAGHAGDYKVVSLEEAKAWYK
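40 nM FBPA preincubated 10 min at RT with compound (up to 57.5 uM final), then substrate plus GAPDH/TPI/NAD/arsenate coupling and diaphorase/resazurin added. Fluorescence read after 20 min at RT, 525/598 nm.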
Cycloheximide cs = counter-screen hit for Shiga toxin inhibitors, cycloheximide; max response, %; cell reporter, cycloheximide protein synthesis inhibition counterscreen; 300,000 compounds, 12% hits; in the data active = max response mostly above about 13%, no sharp cut-off; inactive = mostly below about 14%; note: read at 38.3 µM for the half of the compounds with a filed dose
LmPK inh = LmPK (Leishmania mexicana) enzyme inhibition | Q27686 | purified LmPK, Kinase-Glo ATP luminescence, 1 h | Potency, µM (series often up to 57.5 µM), hits mostly inhibitors | 290,000 compounds, 0.37% hits | AID 1721
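In 50 mM imidazole pH 7.2 with 7 mM MgCl2, LmPK (0.1 nM) turned over PEP (0.5 mM) and ADP (0.1 mM) for 1 h at room temperature. Luciferase read-out of ATP.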
Shiga toxin inh = Shiga toxin inhibition; 290,000 compounds, 9.2% hits; AID 2315; inhibition, % at 38.7 µM; Vero cells, Shiga toxin protein synthesis inhibition reporter; in the data active = inhibition mostly above about 28%, no sharp cut-off; inactive = mostly below about 43%
Of the large screens only hits and unclear results are named; the others gave an inactive call. Unless noted, calls come from the whole dose curve; as a rule, active = well fitted curve in the direction sought with a large enough effect; inconclusive = small, poorly fitted or top-dose-only effect, or another doubt; inactive = no such curve, though single readings can be large; an effect the other way counts as inactive or inconclusive.

Cn1cccc1/C=C1\Cc2ccccc2C1=O	Cycloheximide cs 42, Shiga toxin inh active (no result: NS1 inh)
COc1ccc(OC)c(S(=O)(=O)N(C)CC(=O)Nc2ccc3c(c2)OCO3)c1	none
CCOC(=O)Nc1nnc(/C=C/c2ccc(OC)cc2)s1	Cycloheximide cs 24
O=C(CN1C(=O)NC2(CCCC2)C1=O)Nc1ccc(C(F)(F)F)cc1	none
CN(Cc1cccs1)C(=O)/C=C/c1ccccc1[N+](=O)[O-]	Shiga toxin inh 69 (no result: NS1 inh)
CN(C(=O)c1ccncc1)C1CCCCC1	none
COc1ccc(C)cc1-n1nnnc1SCn1nnc2ccccc2c1=O	none
COc1ccc(-c2cc(=Nc3ccc(C)cc3)c3ccccc3o2)cc1	none
Cc1cccc(COCC(Cc2ccccc2)N2CCN(C(=O)c3ccc(C(F)(F)F)cc3)CCC2=O)c1 (centres undefined)	none
CC(=O)Nc1ccc(C)c([N+](=O)[O-])c1	none
COc1ccccc1CNC(=O)OCc1nccnc1C(=O)Nc1ccc(Br)cn1	none (no result: Giardia FBPA inh)
CCCNC(=O)COC(=O)/C=C/c1cccc(F)c1	none (no result: NS1 inh)
O=C(OCN1C(=O)c2ccccc2C1=O)c1cccnc1SC(F)F	none
Cc1ccccc1C(=O)Nc1cccc(C(=O)N/N=C/c2ccccn2)c1	Cycloheximide cs 11.6
Cc1cc(C)c(S(=O)(=O)/N=C2/C=C(SCC(=O)O)C(=O)c3ccccc32)cc1C	Giardia FBPA inh 16µM (no result: NS1 inh)
O=C(CN1C(=O)c2ccccc2C1=O)c1ccc(F)cc1	Cycloheximide cs 26
CCOc1ccc2c(c1)S/C(=C\c1cccs1)C(=O)N2	Cycloheximide cs 31.4, Shiga toxin inh 68.7
Cc1ccc(S(=O)(=O)N2CCC(C(=O)N3CCC3)CC2)cc1	Cycloheximide cs 45, Shiga toxin inh 67 (no result: Giardia FBPA inh)
C/C(CCc1ccccc1)=N\NC(=S)NCCc1ccccc1	none
O=C(CN1C(=O)c2ccccc2S1(=O)=O)c1ccc2c(c1)OCCO2	none
Cc1oc2c(c1C(=O)O)C(=O)c1ccccc1C2=O	Giardia FBPA inh inconclusive
O=C(COc1ccccc1Br)c1ccc(O)cc1O	none
COc1ccc(-c2ccc(=O)n(Cc3c(F)cccc3Cl)n2)cc1	Cycloheximide cs 23, Shiga toxin inh 48
COc1ccc(CCNCC2CCCO2)cc1 (centres undefined)	Giardia FBPA inh inconclusive, Cycloheximide cs 18, Shiga toxin inh 24
Cc1ccccc1NC(=O)NCCc1ccc(Cl)cc1	none
O=C(/C=C\Nc1ccccn1)c1ccc(Cl)cc1	Cycloheximide cs 32.5, LmPK inh 12.6µM, Shiga toxin inh 75.3
CC(C)COc1ccc(-c2nnc(-c3ccncc3)o2)cc1	Cycloheximide cs 38, Shiga toxin inh 111
O=C(NCCc1ccccn1)C1CCCN1S(=O)(=O)c1ccc(Cl)cc1 (centres undefined)	none
CC(C)c1ccc(NC2CCCN(C(=O)c3ccc(N4CCOCC4)cc3)C2)cc1 (centres undefined)	none (no result: Giardia FBPA inh)
CN(C)Cc1ccc(CNC(=O)COc2ccc3ccccc3c2)cc1	none
CCOc1ccc(OCc2ccc(C(=O)N3N=C(C(F)F)CC3(O)C(F)F)o2)cc1 (centres undefined)	none
CCCc1c(C(=O)N/N=C/c2ccccc2C(F)(F)F)nnn1-c1nonc1N	none
O=C(NC1CCCCC1)c1cc(-c2ccccc2O)on1	Cycloheximide cs 27.2, Shiga toxin inh 109.3
O=C(NC(c1cccnc1)C(F)(F)F)c1cc(COc2ccc3c(c2)CCCC3)on1 (centres undefined)	Cycloheximide cs 46, Shiga toxin inh 100 (no result: Giardia FBPA inh)
COc1ccc(NC(=O)/C=C/c2cccc(Br)c2)cn1	Cycloheximide cs 27, Shiga toxin inh 55
Cc1ccc(OC(C)C(=O)N2CCCc3ccccc32)cc1 (centres undefined)	none
CCOc1ccccc1N1CC(C(=O)Nc2ccccc2N2CCOCC2)CC1=O (centres undefined)	Cycloheximide cs 37.9
CCC(=O)N1c2ccc(S(=O)(=O)N3CCN(c4ccc([N+](=O)[O-])cc4)CC3)cc2CC1C (centres undefined)	none
N/C(=N\OC(=O)c1ccc(Br)cc1)c1cccc([N+](=O)[O-])c1	Cycloheximide cs 26, Shiga toxin inh 20
Cc1ccc(S(=O)(=O)N(C(=N)N)c2nc(N(C)C)nc(N(C)C)n2)cc1	none
O=C(Nc1nc(-c2ccc(Cl)cc2)cs1)C1CCCO1 (centres undefined)	Cycloheximide cs 36.1, Shiga toxin inh 90.8 (no result: NS1 inh)
CNC(=O)c1c(Cl)cnn1-c1ccc(F)cc1	none
Cc1nc(NCc2ccccc2)c2nc(-c3ccccc3)n(CC(C)(C)CN(C)C)c2n1	none (no result: NS1 inh, Cycloheximide cs, LmPK inh, Shiga toxin inh)
O=C(Nc1cnc2ccccc2c1)c1cccnc1	Cycloheximide cs 22.8
CN(Cc1ccon1)C(=O)CCc1nnc(Cc2ccc(-c3ccccc3)cc2)o1	Cycloheximide cs 24, Shiga toxin inh 37
CCCC(=O)Nc1ccc(N2CCCCC2)cc1	Cycloheximide cs 25.1, Shiga toxin inh 110.5
CCc1nccn1CCC(=O)N1CCCC(N2CCN(c3cccc(Cl)c3)CC2)C1 (centres undefined)	Cycloheximide cs 31, Shiga toxin inh 49 (no result: Giardia FBPA inh)
O=C(CSc1ccc(-c2ccccc2)nn1)c1cccs1	Cycloheximide cs 28.1
CCn1c(CNc2nc(-c3ccccc3)cs2)nnc1SCC(=O)NCc1ccco1	none
O=C(NNC(=O)c1ccccc1C(=O)O)c1cc2ccccc2o1	none
Cc1c(/C(O)=C2\C(=O)C(=O)N(CCN(C)C)C2c2ccco2)cnn1-c1ccccc1 (centres undefined)	Cycloheximide cs 30, Shiga toxin inh 67
CC(=O)Nc1c2c(nn1-c1cccc(Cl)c1)CS(=O)(=O)C2	none
COCCN(CCOC)c1nc(C)nc2c1nc(-c1ccccc1)n2CCN1CCOCC1	none (no result: NS1 inh, Cycloheximide cs, LmPK inh, Shiga toxin inh)
O=C(Nc1ccccc1)Nc1nccs1	Cycloheximide cs 38, Shiga toxin inh 45
O=C(Nc1csc([N+](=O)[O-])c1)Nc1c(Cl)cccc1Cl	none
CCOc1ccc(C(=O)OC2CCN(C)CC2)cc1	Cycloheximide cs 14.0
CN1CCN(c2ccc(NC(=O)c3ccc([N+](=O)[O-])o3)cc2Cl)CC1	Cycloheximide cs 29.0
CCn1c(C)nc2cc(C(=O)NNC(=S)Nc3ccc(Cl)cc3)ccc21	Cycloheximide cs 22.2
CC1(C)OC(=O)C(=CNc2ccccc2)C(=O)O1	none
CCn1c(SCC(=O)Nc2nc3ccccc3s2)nnc1-c1ccc(Br)cc1	none
O=C(O)c1ccc(-c2ccc(OS(=O)(=O)c3ccccc3F)cc2)cc1	Cycloheximide cs 19, Shiga toxin inh 65
S=C(NCCc1ccccc1)N/N=C/c1ccc(Cl)cc1	none
O=C(NCc1ccco1)c1ccc(COc2cc(Cl)ccc2Cl)cc1	Cycloheximide cs 24, Shiga toxin inh 69
Cc1ccc(CNc2ccc(Cl)cc2[N+](=O)[O-])cc1	Cycloheximide cs 48, Shiga toxin inh 72
O=c1c2ccccc2nnn1COc1ccc(Cl)cc1Br	Cycloheximide cs 29 (no result: NS1 inh)
COc1ccc(-c2ccc(SCC(=O)N3CC(=O)Nc4ccccc43)nn2)cc1	Cycloheximide cs 21.2, Shiga toxin inh 35.0
COCCCNC(=O)CNC(=O)c1nn(-c2ccc(OC)c(Cl)c2)c(=O)c2ccccc12	none
Oc1c(CN2CCCC(C(F)(F)F)C2)cc(Cl)c2ccccc12 (centres undefined)	none
